Bioassay records from PubChem BioAssay.
Pf Dd2 growth – inhibitors of Plasmodium falciparum Dd2 growth; P. falciparum Dd2 growth, SYBR Green, 72 h; Potency, µM (doses to about 28.9 µM), inactives show top-dose activity, negative = inhibition, most hits filed as inhibitors; actives 4.3% (n = 120,000); AID 1347417; active = well fitted inhibition curve with a large enough effect;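 note: plate controls were DMSO vehicle for no effect and reference drug for full effect; nearly all actives have a fitted effect of over 65% in size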
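Readout: SYBR Green fluorescence, 485 nm excitation, 535 nm emission, after ~16 h lysis at 37C. Before that, Dd2-infected red cells (2.5% hematocrit) grew 72 h with compound, 29 uM top final concentration.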
Starred values were filed as active, the others as inactive; ! = not active in a repeat; [ ] = another dose, or the depositor's remark. The sample as a whole holds a higher share of hits than the screen did. Potency is the fitted concentration of half-maximal effect.

How did N#Cc1ccc(CN2CCC(c3nc4ccncc4[nH]3)C2)cc1 (configuration not stated) do in these assays?
Pf Dd2 growth: 10µM*!

Results for CCOc1cccc(-c2nc(C3CCOC3)no2)c1 (configuration not stated) ?
Pf Dd2 growth: 14.9%

Results for C=Cc1ccc(Cn2c(=O)cc(C)c3c(C)nn(-c4ccccc4)c32)cc1 ?
Pf Dd2 growth: -8.0%

What do the screens show for `CCOC(=O)COc1ccc([N+](=O)[O-])cc1-c1ccnc2cc(-c3ccc(Cl)cc3)nn12`?
Pf Dd2 growth: 9.6%

Results for COC(=O)c1sc(-c2ccccc2)cc1NC(=O)Nc1ccccc1Cl ?
Pf Dd2 growth: 11.2µM*

What do the screens show for `COCC(=O)N(C)C1CCCc2ccccc21` (configuration not stated)?
Pf Dd2 growth: -22.6%[44.1 µM]

Results for Cc1ccc(C(=O)N2CCC(N3CC(OCC4CC4)C34CCCCC4)CC2)cn1 (configuration not stated) ?
Pf Dd2 growth: -4.9%

What do the screens show for `Cn1ncc(CN2CCc3nc(-c4ccc(F)cc4F)[nH]c3C2)c1C1CC1`?
Pf Dd2 growth: 11.2µM*

What do the screens show for `c1cc(-c2ccnc(NCC3(N4CCOCC4)CCCCC3)n2)ccn1`?
Pf Dd2 growth: -18.4%

How did Cc1ccc(-n2nc3c(N4CCC(C(=O)N5CCC(C)CC5)CC4)nnc(C)c3c2C)cc1 do in these assays?
Pf Dd2 growth: 0.3%

What do the screens show for `CN1CCCC2(Cc3ccccc3CN(C(=O)c3ccccc3)C2)C1` (configuration not stated)?
Pf Dd2 growth: -14.5%
